Source: PubChem BioAssay (National Center for Advancing Translational Sciences (NCATS))
D2 ag-1 = human D2 receptor agonism in beta-arrestin assay. DiscoveRx PathHunter D2 beta-arrestin, luminescence, 90 min; 100% = 57 uM dopamine signal. AID 624465. activation, % (test concentration not listed). P14416. actives 0.084% (n = 360,000); in the data active = activation above about 40%; inconclusive = between about 15% and that limit
Target sequence (P14416 whole entry, looked up): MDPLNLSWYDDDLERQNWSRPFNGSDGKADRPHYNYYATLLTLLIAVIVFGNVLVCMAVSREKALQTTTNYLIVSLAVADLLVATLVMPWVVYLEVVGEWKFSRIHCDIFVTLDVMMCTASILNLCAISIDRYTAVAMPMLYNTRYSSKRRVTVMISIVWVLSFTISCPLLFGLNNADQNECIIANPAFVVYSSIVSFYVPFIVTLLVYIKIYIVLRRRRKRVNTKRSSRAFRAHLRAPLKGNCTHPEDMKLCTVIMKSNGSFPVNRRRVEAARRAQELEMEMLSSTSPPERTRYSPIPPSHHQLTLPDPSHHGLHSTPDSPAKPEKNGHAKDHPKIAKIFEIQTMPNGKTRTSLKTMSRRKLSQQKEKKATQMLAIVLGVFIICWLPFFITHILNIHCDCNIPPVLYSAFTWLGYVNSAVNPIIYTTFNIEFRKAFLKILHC
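DiscoveRx PathHunter D2 beta-arrestin cells (2,100/well) attached overnight, then compound-stimulated 90 min at 37 C in HBSS/10 mM HEPES/0.1% Tween-20 buffer; beta-galactosidase complementation read by luminescence after 1 h at ambient temperature. Dopamine 57 uM final (EC100) as control.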
D2 ag-2 = D2 dopamine receptor (human) agonism; HEK293 T-REx D2 cells, calcium flux agonist mode; activation, % at 2 µM; actives 0.53% (n = 340,000); AID 485358;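 active = activation over 3 SD above normal in the single-dose calcium agonist read, cut at about 30% in these data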
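Calcium-flux readout, 1 cycle/sec over 180 s following compound pin transfer, in inducible HEK293 Trex D2 cells (force-coupled); dopamine controls included. Positive calcium responses during this window marked compounds as potential agonists.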
D2 PAM-1 = positively modulates the human D2 dopamine receptor allosterically. HEK293 T-REx D2, calcium flux, EC20 dopamine potentiation. AID 485347. P14416. actives 0.34% (n = 340,000). potentiation, % at 10 µM;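 active = potentiation over 3 SD above the plate norm, cut at about 30% in these data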
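Tetracycline-induced Hek293 Trex D2 cells, force-coupled to calcium, loaded with no-wash calcium dye. Compound added with 180 s kinetic read for agonism, then EC20 dopamine and a further 180 s read for potentiation.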
D2 PAM-2 = positive allosteric modulators of human D2 dopamine receptor; actives 0.23% (n = 360,000); potentiation, % (no concentration beside the values); P14416; DiscoveRx D2 beta-arrestin cells, luminescence, 90 min; 100% = 57 uM dopamine signal; AID 624464; in the data active = potentiation above about 50%; inconclusive = mostly about 30% to 49%
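PathHunter D2 cells, attached overnight at 37 deg C, received compound in DMSO plus dopamine at EC20 (50 nM final) for 90 min at 37 deg C. Beta-arrestin recruitment was read as luminescence after 1 h with detection reagent at ambient temperature.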
D2 antag = antagonists of human D2 dopamine receptor; actives 2% (n = 340,000); inhibition, % at 10 µM; HEK293 TREx D2 cells, calcium flux, dopamine EC80; AID 485344; in the data active = inhibition above about 30%; inactive = below that, where a call was filed
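Calcium mobilization kinetics were recorded at 1 s intervals in tetracycline-induced HEK293 T-REx D2 cells, first for 180 s after compound addition and then 180 s after EC80 dopamine.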
Each line names hits and unclear results; the compound was inactive in the other large screens. An excerpt weighted towards active compounds, which were near 2.4% of everything screened.

CCOC(=O)C1(CC2CC2)CCN(Cc2ccc3cccc(F)c3n2)CC1	D2 antag 65.2
O=C(NCCc1ccc(Cl)cc1)C1CCN(c2ncccn2)CC1	D2 antag 61
CCN(CC)C(=O)C1=C(C)Nc2nc3ccccc3n2C1c1ccc(Br)cc1 (stereo not given)	none (no result: D2 ag-1, D2 ag-2, D2 PAM-2, D2 antag)
Brc1ccccc1-c1nnc(COc2ncnc3ccccc23)o1	none
COc1ccc(C(=O)C(C)OC(=O)c2sc(C)nc2C)cc1 (stereo not given)	D2 antag 31
CN(C)c1ccc(/C=C/C(=O)c2ccc(O)cc2)cc1	none (no result: D2 ag-2, D2 PAM-1, D2 antag)
COc1ccc(NC(=O)C(c2ccc(C)cc2)N(C)C(=O)CNC(C)=O)cc1 (stereo not given)	none
Cn1c(CN2CCCC2)nc2cc(NC(=O)COc3ccccc3)ccc21	D2 antag 47
CCOC(=O)c1nc(NCc2ccc(Cl)cc2)c2c(C)noc2n1	none (no result: D2 ag-1, D2 PAM-2, D2 antag)
O=C1CC(c2cccc(O)c2)c2c(nc(SCc3ccccc3F)[nH]c2=O)N1 (stereo not given)	none (no result: D2 ag-1, D2 PAM-2, D2 antag)
COc1cccc(C2CNC3(CCCC(C)C3)c3[nH]c4ccccc4c32)c1OC (stereo not given)	none
Cc1cccc(NC(=S)NC2CC3CCCC(C2)N3Cc2cccs2)c1C (stereo not given)	D2 antag 68.6
CCc1cc(=O)oc2c(C)c3c(cc12)CN(CCc1ccccc1OC)CO3	none (no result: D2 ag-1, D2 PAM-1, D2 PAM-2, D2 antag)
Clc1ccccc1OCCCCN1CCCC1	none
Cc1ccc(-c2nc3ccccc3c(=O)n2O)cc1	none
COc1ccc(-c2nc(CS(=O)(=O)CC(=O)NCc3cccc(F)c3)c(C)o2)cc1	D2 antag 54.3
COC(=O)C(C)Sc1ccc2nnc(CCNS(=O)(=O)c3ccccc3)n2n1 (stereo not given)	D2 antag 37
CC1(C)S[C@@H]2[C@H](NC(=O)C(C(=O)O)c3ccccc3)C(=O)N2[C@H]1C(=O)O (stereo not given in full)	D2 antag 32.8
CC(=O)Nc1ccc(NC(=O)CSCCc2ccccn2)cc1	D2 PAM-1 34.4
CC1CCCCN1C(=O)CSc1n[nH]c(-c2ccccc2)n1 (stereo not given)	none (no result: D2 ag-1, D2 PAM-2, D2 antag)
COc1cc(C)c(S(=O)(=O)NCc2ccc3c(c2)OCO3)cc1C	D2 antag 31.7
COc1cccc(NC(=O)CSc2nccn2-c2cccc(OC)c2)c1	none
Fc1ccc(-n2cc(-c3ccccc3)c3c(N4CCOCC4)ncnc32)cc1	D2 ag-1 inconclusive
CCC1Oc2ccc(C)cc2N(CC(=O)N2CCN(c3ccccc3OC)CC2)C1=O (stereo not given)	none (no result: D2 ag-1, D2 PAM-2, D2 antag)
O=C(NCc1ccccn1)c1cccc(S(=O)(=O)Nc2ccc(F)cc2)c1	none
CCN(CC)c1ccc2cc(C=O)c(=O)oc2c1	D2 ag-2 65
Cc1c(Cl)cccc1NC(=O)N1CCN(C(=O)c2ccco2)CC1	D2 ag-2 31
CC(=O)Nc1ccc(NC(=O)CSc2ncnn2-c2ccccc2)cc1	D2 PAM-1 31.0
O=C(Nc1ccccc1)N1CCCc2ccccc21	D2 PAM-1 47
COc1cc(N)ccc1NC(=O)c1cccs1	D2 PAM-2 79
CC(C)Oc1ccc(CNC(=O)c2ccc(CS(=O)Cc3ccccc3Cl)o2)cc1 (stereo not given)	none (no result: D2 ag-1, D2 ag-2, D2 PAM-2, D2 antag)
O=C(Cn1cc(/C=N/O)c2ccccc21)N1CCOCC1	D2 antag 39
c1ccc(-c2cnn3c(-c4ccccc4)c(-c4ccccc4)nc3n2)cc1	D2 ag-2 137, D2 antag 39
COc1ccc(N2C(=O)CS(=O)(=O)C23C(=O)N(Cc2ccccc2F)c2ccccc23)cc1Cl (stereo not given)	none (no result: D2 ag-1, D2 PAM-2, D2 antag)
Cc1ccccc1NC(=O)c1ccc(Cn2cc([N+](=O)[O-])cn2)o1	D2 antag 32
Cc1ccc2cccc(NC(=O)c3ccc(-c4cccc(Cl)c4Cl)o3)c2n1	none (no result: D2 ag-1, D2 PAM-2, D2 antag)
Cc1cccc(C)c1NC(=S)N/N=C/c1ccc(C(=O)O)cc1	D2 antag 36
CCn1nc(C)c2c(-c3ccccc3)cc(=O)n(C(C)C(=O)NCCc3ccccc3)c21 (stereo not given)	none (no result: D2 ag-1, D2 PAM-2, D2 antag)
Cc1ccc2nc3cc([N+](=O)[O-])cc([N+](=O)[O-])c3cc2c1	none (no result: D2 PAM-1)
O=[N+]([O-])c1nn(-c2ccc3c(c2)OCCO3)n(O)c1=NCCCO	D2 ag-1 inconclusive, D2 PAM-2 73
